# This excerpt belongs to a sample that is enriched for hits.
# Tb PYK inh: T. brucei pyruvate kinase inhibition; TbPYK enzyme, Kinase-Glo Plus ATP luminescence, 45 min; hit rate 0.12% among 410,000; Potency, µM (titrated, usually from 76.8 µM), inactives show at the top dose activity, negative = inhibition, actives largely listed as inhibitors; further: potency means the concentration at half of the fitted maximal effect; on the % scale 0 is the no-effect control and ±100 the full control effect; nearly all actives have a fitted effect of over 50% in size
#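 Readout: single end-point luminescence (Kinase-Glo Plus, 10 min). Reaction conditions were TbPYK/substrate plus 130 uM ADP, 45 min at RT, pH 7.2 TEA buffer. No-enzyme wells served as controls, and data were normalized before concentration-response fitting.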
# LmPK inhibitor: blocks Leishmania mexicana pyruvate kinase activity; Q27686; purified LmPK, Kinase-Glo ATP luminescence, 1 h; Potency, µM (highest dose often 57.5 µM), for inactives: at the highest dose activity change, negative = inhibition, actives largely listed as inhibitors; hit rate 0.37% among 290,000; AID 1721; further: potency means the concentration at half of the fitted maximal effect; on the % scale 0 is the no-effect control and ±100 the full control effect
#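 Pyruvate kinase activity monitored as ATP production (luciferase luminescence). Conditions: 0.1 nM enzyme, 0.5 mM PEP, 0.1 mM ADP, 1 h, RT; normalized against uninhibited and no-enzyme wells.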
# RE007 growth inh: less growth of the S. pombe RE007 Vpr strain; hit rate 0.21% among 360,000; Potency, µM (titrated, usually from 92.2 µM), without a hit: at the highest dose activity change, negative = less growth, hits mostly inhibitors; S. pombe RE007 Vpr strain, BacTiter-Glo ATP luminescence, 24 h; active means well fitted falling curve with a large enough effect; inconclusive means small, poorly fitted or top-dose-only effect; inactive means no such curve, though single readings can be large or run the other way; further: potency means the concentration at half of the fitted maximal effect; on the % scale 0 is the no-effect control and ±100 the full control effect; nearly all actives have a fitted effect of over 50% in size
#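 Fission yeast RE007 carrying one integrated HIV-1 vpr copy, seeded at OD 0.01 in PMG+AL medium with 23 nL pinned compound. Grown 24 h at 30 degrees; viability read by BacTiter-Glo luminescence after 5 min.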
# FBPA Giardia inh: inhibitors of Giardia lamblia fructose-1,6-bisphosphate aldolase; A8B2U2; purified Giardia FBPA; Potency, µM (series often up to 59.6 µM), inactives show at the highest dose activity, negative = inhibition, most hits filed as inhibitors; hit rate 0.71% among 290,000; AID 2451; further: potency means the concentration at half of the fitted maximal effect; on the % scale 0 is the no-effect control and ±100 the full control effect; nearly all actives have a fitted effect of over 55% in size
# Target sequence (A8B2U2 whole entry, looked up): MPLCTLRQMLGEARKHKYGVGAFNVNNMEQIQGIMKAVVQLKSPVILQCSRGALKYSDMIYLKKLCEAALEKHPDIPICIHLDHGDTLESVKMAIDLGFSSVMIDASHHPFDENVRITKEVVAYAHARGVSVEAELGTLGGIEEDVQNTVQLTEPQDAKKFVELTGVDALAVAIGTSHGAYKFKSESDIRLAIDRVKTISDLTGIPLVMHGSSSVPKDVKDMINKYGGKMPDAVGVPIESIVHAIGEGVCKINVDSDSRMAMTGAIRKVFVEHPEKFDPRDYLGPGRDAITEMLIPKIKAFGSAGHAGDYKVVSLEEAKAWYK
#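 Giardia FBPA (40 nM reagent) was preincubated 10 min at RT with compound (up to 57.5 uM final), then substrate plus GAPDH/TPI/NAD/arsenate coupling system with diaphorase/resazurin was added; resorufin fluorescence (525/598 nm) was read after 20 min.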
# Cycloheximide cs: counter-screen for Shiga toxin inhibitors: cycloheximide protein synthesis inhibition. cell reporter, cycloheximide protein synthesis inhibition counterscreen. hit rate 12% among 300,000. max response, %; in the data active means max response mostly above about 13%, no sharp cut-off; inactive means mostly below about 14%; further: read at 38.3 µM for the half of the compounds with a filed dose; 0% is about no effect
# Shiga inhibitor: blocks Shiga toxin action in Vero cells; Vero cells, Shiga toxin protein synthesis inhibition reporter; inhibition, % at 38.7 µM; hit rate 9.2% among 290,000; AID 2315; in the data active means inhibition mostly above about 28%, no sharp cut-off; inactive means mostly below about 43%; further: 0% is about no effect
# Numbers without * were called inactive; u = inconclusive; x = no result shown; [ ] = remark or other dose. Unless noted, the call rests on the fitted dose curve; in most records, active means well fitted curve in the direction sought with a large enough effect; inconclusive means small, poorly fitted or top-dose-only effect, or another doubt; inactive means no such curve, though single readings can be large; an effect the other way counts as inactive or inconclusive.
SMILES,Tb PYK inh,LmPK inhibitor,RE007 growth inh,FBPA Giardia inh,Cycloheximide cs,Shiga inhibitor
CCc1ccc2c(Cl)c(C(=O)N/N=C/c3c[nH]c4ccccc34)sc2c1,-1.9%,2.3%,4.1%,0.2%,22.3*,30.5
CC[C@H](C)[C@H](NC(=O)[C@H](Cc1ccc(O)cc1)NC(=O)[C@@H](NC(=O)[C@H](CCCN=C(N)N)NC(=O)[C@@H](N)CC(=O)O)C(C)C)C(=O)N[C@@H](Cc1cnc[nH]1)C(=O)N1CCC[C@H]1C(=O)O,x,x,x,-4.2%,-1.8,-2.8
O=C(C[n+]1cccc(Br)c1)c1ccc(-c2ccccc2)cc1,-0.9%,-0.3%,-11.7%,-8.0%,22.1*,34.2
CCC(CC)C(=O)NCc1ccccc1OC,9.3%,-7.2%,2.0%,3.9%,-3.9,-15.8
Fc1ccc(NC(=S)N/N=C/c2ccc(F)c(F)c2)cc1,0.1%,-1.9%,2.0%,-0.3%,28.5*,52.3
c1ccc2sc(NC3=NCN(CC4CCCO4)CN3)nc2c1 (centres undefined),-1.8%,-4.3%,-8.2%,-1.2%,36.1*,32.2
S=C(NCCN1CCOCC1)Nc1ccc(-c2nc3ccccc3[nH]2)cc1,7.4%,3.5%,-12.3%,-11.3%,28.4*,176.7*
Cc1[nH]c2ccccc2c1C(=O)NS(=O)(=O)Nc1ccc(F)cc1,-6.4%,8.9%,-6.2%,2.4%,-0.5,-10.8
O=S(=O)(c1ccc(Br)cc1Cl)N1CCN(CCO)CC1,-2.8%,2.4%,-15.2%,1.1%,-2.2,-13.0
O=C(c1cc(COc2ccc(F)cc2Cl)on1)N1CCC(OCc2cccnc2)CC1,4.3%,-0.1%,13.3%,-3.2%,-0.8,18.8
CCC1(C)COC(c2ccc3c(c2)OCO3)OC1 (centres undefined),4.4%,x,-9.2%,x,x,x
CC1(C)CC(=O)c2cc(C(=O)O)c(=O)n(-c3ccccc3)c2C1,1.2%,3.6%,6.5%,3.3%,0.3,-10.4
COCC(=O)N(Cc1cc2ccc(C)cc2[nH]c1=O)c1cccc(C)c1,0.2%,2.6%,4.3%,11.5%,0.6,-5.5
O=C(/C=C/c1cccs1)N1CCN(Cc2ccc3c(c2)OCO3)CC1,-10.1%,-4.3%,1.0%,3.8%,-0.9,12.9
COc1ccc(CNC(=O)c2ccc(CS(=O)(=O)c3ccccc3OC)o2)cc1,0.0%,x,x,x,x,x
COc1cc(/C=N/NC(=O)Nc2cccc3nsnc23)cc(OC)c1OC,-8.4%,-3.4%,5.3%,-0.1%,-2.3,16.9
c1ccc(CSc2ccc(-c3ccco3)nn2)cc1,-9.8%,-17.8%,-15.4%,-2.6%,26.3*,83.6
CCN(Cc1ccc2c(c1)OCO2)C(=O)/C=C/c1cccc(Br)c1,0.0%,7.2%,0.6%,-8.4%,7.3,-4.1
COC(=O)CCNC(=O)c1ccc2nc(Cc3ccc(OC)c(OC)c3)oc2c1,3.6%,-4.1%,12.7%,9.7%,23.9*,29.0*
CCS(=O)(=O)c1ccc2oc(Nc3ccccc3Br)nc2c1,1.4%,15.8µM*,-15.5%,14.7%,35.0*,79.3*
CCOC(=O)N1CCN(CC(=O)Nc2nc3ccc(OC)cc3s2)CC1,7.1%,-1.8%,-2.2%,u,24.8*,44.7*
O=C(CCc1ccccc1)Nc1ccc2ccccc2n1,-1.4%,-0.5%,-6.3%,-1.7%,46.7*,103.8*
CCS(=O)(=O)c1ncc(N(Cc2ccco2)Cc2sccc2C)c(C(=O)Nc2cc(C)ccc2C)n1,2.1%,x,x,x,x,x
O=C(N/N=C\c1ccccc1)c1cccc(C(=O)N/N=C\c2ccccc2)n1,-0.9%,x,15.6%,x,x,x
COc1ccc(CCNC(=O)c2[nH]c(C)c(C(C)=O)c2C)cc1OC,4.6%,0.2%,-3.1%,2.0%,-1.4,0.2
SMILES,Tb PYK inh,LmPK inhibitor,RE007 growth inh,FBPA Giardia inh,Cycloheximide cs,Shiga inhibitor
Cc1nc2ccccc2nc1N1CCCC1,-0.5%,-1.1%,-22.1%,5.9%,21.8,39.7*
CCN(CC)C(=O)Cn1nc(-c2ccc(Cl)cc2)c2ccccc2c1=O,0.2%,1.3%,-2.1%,2.8%,-0.4,17.1
Cn1cnc2c(=O)oc3ccc(S(=O)(=O)N4CCN(c5cccc(C(F)(F)F)c5)CC4)cc3c21,0.8%,x,x,x,x,x
NNC(=O)c1ccc(Cn2cccn2)o1,2.7%,-1.1%,18.3%,-4.6%,19.6,51.9*
NC(=O)COC(=O)c1ccc(C(=O)C(=O)c2ccccc2)cc1,2.2%,-1.7%,3.3%,12.6%,-2.1,-28.0
Cn1c(C2CCCCC2)nc2ccccc21,-10.7%,-5.2%,3.5%,9.1%,16.2*,47.1
CCCCn1nc(C(=O)N2CCN(S(=O)(=O)c3ccccc3)CC2)c2ccccc2c1=O,2.0%,x,18.6%,x,x,x
Cc1ccc(-c2nc3ncccn3c2Nc2ccc3c(c2)OCO3)o1,-18.1%,2.7%,-2.4%,-8.5%,19.8*,10.5
Oc1ccc(Cl)cc1-c1cc(-c2ccccc2Cl)[nH]n1,1.8%,2.1%,40.4%,-9.5%,23.1*,51.7*
CCCc1nn(C)c(C(=O)Nc2ccc(CC)cc2)c1Cl,2.1%,-4.0%,-6.1%,2.6%,17.4,35.4*
O=C(CSc1nnc(NC(=O)c2c(F)cccc2F)s1)NC1CCCCC1,2.9%,-1.5%,-1.0%,4.1%,10.3,2.7
CN(C)CCCNC(=O)c1ccc(/C=N/O)nc1,-4.5%,-4.3%,22.0%,2.3%,35.6*,70.8
COc1ccc(NC(=S)c2ccccc2)cc1,-12.0%,-1.0%,-16.2%,-5.6%,53.4*,71.3*
O=c1c2ccccc2nnn1CSc1nc2ccccc2c(=O)n1Cc1ccco1,-6.1%,-0.4%,24.0%,0.3%,-1.6,-4.7
CC1=[N+](C)c2c(ccc3cccnc23)C1(C)C,-0.8%,-6.2%,u,1.99µM*,-1.2,1.4
COc1cccc(NC(=O)COc2ccccc2C(N)=O)c1,1.1%,u,-14.1%,0.0%,40.1*,59.9*
CCOC(=O)CSc1nc2cc(OC)ccc2cc1C#N,-13.0%,5.8%,-10.0%,-3.9%,22.1*,116.2*
CCOC(=O)c1c(C)[nH]c(C(=O)C(C)Sc2ccc(Cl)cc2)c1C (centres undefined),-4.7%,0.0%,4.9%,x,19.4*,107.0
Cc1ccc(NC(=O)C2CCCN(C(=O)c3ccc(Cl)cc3)C2)cc1C (centres undefined),0.8%,7.6%,-15.6%,-3.0%,40.1*,72.4*
CC(=O)NNC(=S)NC(=O)c1ccc(C)cc1,-7.1%,1.8%,11.2%,1.2%,-1.8,4.9
O=C(Nc1cc(Cl)ccc1Cl)c1ccco1,2.6%,5.8%,-5.2%,10.5%,-0.4,x
Cc1ccc(NC(=S)NCc2ccc3c(c2)OCO3)cc1,-2.7%,2.5%,-1.0%,-3.4%,6.9,5.7
CN(C)/N=C/C=C1\CCC/C(=C/c2cccs2)C1=O,0.1%,-1.2%,1.5%,1.4%,60.9*,82.0*
